Assay [1] deals with PRMT1 (protein arginine N-methyltransferase 1). The assay can be described thus: small molecules binding arginine methyltransferase PRMT1 – biochemical, small-molecule microarray, 635 nm fluorescence, primary screen (AID 1088).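 Further: binding of Prmt1 protein to compounds spotted on small-molecule microarray slides.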 To be noted: higher = more signal.
A short description of assay [2]: growth effects on S. cerevisiae YJM789 – YJM789 clinical isolate, OD600, 24 h, basal, primary screen (AID 1089).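 Further: growth of clinical yeast isolate S. cerevisiae YJM 789 seeded 1000 cells per well; test concentration not given here.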 To be noted: higher = more signal, called active from +8 up or from −8 down.
The nature of assay [3]: S. pombe growth modifiers, basal conditions – strain 972, OD600, 24 h, no modulator, primary screen (AID 1090).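 Further: basal condition with compound alone and no growth modifier present; test concentration not given here.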 To be noted: S. pombe 972 growth, higher = more signal, called active from +8 up or from −8 down.
Assay [4] is described as follows: budding yeast growth modifiers under rapamycin – strain BY4716, OD600, 96 h, primary screen (AID 1091). Further: test concentration not given here. To be noted: S. cerevisiae BY4716 + rapamycin, higher = more signal, called active from +8 up or from −8 down.
Assay [5] concerns the target Torsin-1A-interacting protein 2 (Homo sapiens) (UniProt Q8NFQ8). The assay can be described thus: small molecules binding lysate-expressed LULL1 – cell lysate, human LULL1 lysate, 635/667 nm fluorescence, primary screen (AID 1092).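 Further: probe is lysate of COS7 cells overexpressing human LULL1; score merges per-feature 667 nm fluorescence with signal-to-noise.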 To be noted: small-molecule microarray, hLULL1 lysate binding, 635 nm fluorescence; higher = more signal.
Assay [6] is described as follows: optical density change of DRC41 E. coli – strain DRC41, OD650, 24 h, E. coli filamentation project, primary screen (AID 1093).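 Further: MC1000 strain lacking acrAB efflux and sulA so SOS filamentation is blocked; test concentration not given here.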 To be noted: E. coli DRC41 growth, higher = more signal, called active from +8 up or from −8 down.
The nature of assay [7]: probe aLefty2 binding to arrayed compounds – biochemical, biotinylated probe, 635/667 nm fluorescence, primary screen (AID 1094).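 Further: score merges spot fluorescence near 667 nm with spot signal-to-noise ratio.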 To be noted: small-molecule microarray, higher = more signal.
The test system of assay [8] is Noggin (protein binding on small-molecule microarray). The assay can be described thus: small molecules binding Noggin protein – biochemical, 635/667 nm fluorescence, primary screen (AID 1095).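 Further: score merges 667 nm feature fluorescence with signal to noise over triplicate slides.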 To be noted: 635 nm fluorescence, higher = more signal.
For assay [9], the target named is Neurogenic locus notch homolog protein 3 (Homo sapiens) (UniProt Q9UM47). The assay can be described thus: small molecules binding NOTCH3 protein – biochemical, 635/667 nm fluorescence, primary screen (AID 1096). To be noted: small-molecule microarray, 635 nm fluorescence, higher = more signal.
Assay [10] can be described thus: probe aEGFR binding to arrayed compounds – biochemical, biotinylated probe, 635/667 nm fluorescence, primary screen (AID 1097).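 Further: probe is a biotinylated anti-EGFR antibody binding compounds printed on slides; score combines fluorescence near 667 nm and signal to noise of each spot.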 To be noted: small-molecule microarray, higher = more signal.
The test system of assay [11] is Plasmodium falciparum Sir2 (PF13_0152, Sir2A). The assay can be described thus: Plasmodium falciparum Sir2A binding compounds – biochemical, small-molecule microarray, 635 nm fluorescence, primary screen (AID 1098).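 Further: score merges spot fluorescence intensity with its signal-to-noise ratio.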 To be noted: fluorescence 635 nm, higher = more signal.
Assay [12] in a line: probe aDKK1 binding to arrayed compounds – biochemical, biotinylated probe, 635/667 nm fluorescence, primary screen (AID 1099).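 Further: score merges 667nm spot fluorescence with signal to noise across triplicate slides; reference of the scale not given here.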 To be noted: small-molecule microarray, higher = more signal.
A short description of assay [13]: probe aCHRDL2 binding to arrayed compounds – biochemical, biotinylated probe, 635/667 nm fluorescence, primary screen (AID 1100). To be noted: small-molecule microarray, higher = more signal.
A short description of assay [14]: change in splice reporter luminescence, either direction, cell-based, HEK293, spliceosome inhibition project, primary screen (AID 1101).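 Further: HEK293 cells carrying a splicing-competent luciferase reporter gene; test concentration not given here.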 To be noted: HEK293 splicing luciferase reporter, 24 h, higher = more signal, called active from +8 up or from −8 down. Background: In a reporter assay the amount or activity of a reporter protein is the signal.
The target in assay [15] is Fibroblast growth factor 10 (Homo sapiens) (UniProt O15520). The assay can be described thus: compounds binding fibroblast growth factor 10 – biochemical, small-molecule microarray, 635 nm fluorescence, primary screen (AID 1102). To be noted: FGF10 binding, fluorescence 635 nm, higher = more signal.
The test system of assay [16] is glycogen synthase kinase-3 (GSK3A per assay name; protocol says GSK3B). The assay can be described thus: compounds binding glycogen synthase kinase-3 – biochemical, small-molecule microarray, 635 nm fluorescence, GSK3A, primary screen (AID 1103). Further: the record names both GSK3A and GSK3B. To be noted: fluorescence 635 nm, higher = more signal.
For assay [17], the target named is Epidermal growth factor receptor (Homo sapiens) (UniProt P00533). The assay can be described thus: compounds binding epidermal growth factor receptor – biochemical, small-molecule microarray, 635 nm fluorescence, primary screen (AID 1104).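 Further: score merges 667 nm emission intensity with spot signal to noise over triplicate slides.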 To be noted: EGFR binding, higher = more signal.
Assay [18] has as its target Follistatin-related protein 3 (Homo sapiens) (UniProt O95633). The assay can be described thus: compounds binding follistatin-related protein 3 – biochemical, small-molecule microarray, 635 nm fluorescence, primary screen (AID 1105).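 Further: score merges emission near 667 nm and signal to noise per printed spot across three slides.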 To be noted: FSTL3 binding, higher = more signal.
The target in assay [19] is Dickkopf-related protein 1 (Homo sapiens) (UniProt O94907). The assay can be described thus: small molecules binding DKK1 protein – biochemical, small-molecule microarray, 635 nm fluorescence scan, primary screen (AID 1106).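 Further: score merges emission near 667 nm with signal to noise over three replicate slides.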 To be noted: higher = more signal.
For assay [20], the system named is Inhibin beta A chain (activin A). The assay can be described thus: small molecules binding activin A – biochemical, small-molecule microarray, 635 nm fluorescence scan, primary screen (AID 1107).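 Further: mouse activin A protein probed at 4.33 µg/mL on printed slides; score merges bound-protein fluorescence near 667 nm with spot signal-to-noise.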 To be noted: INHBA, higher = more signal.

Calls of active or inactive are those of the source.

Sequence of Follistatin-related protein 3 (Homo sapiens) (O95633 whole entry, looked up): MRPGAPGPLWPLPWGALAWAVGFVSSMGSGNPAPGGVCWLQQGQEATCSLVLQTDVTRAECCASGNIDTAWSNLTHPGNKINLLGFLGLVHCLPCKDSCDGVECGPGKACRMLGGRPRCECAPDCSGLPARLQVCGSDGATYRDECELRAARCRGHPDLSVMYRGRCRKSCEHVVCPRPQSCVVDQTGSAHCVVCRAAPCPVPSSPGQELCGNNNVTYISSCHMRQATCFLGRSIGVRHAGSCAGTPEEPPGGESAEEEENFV
Sequence of Torsin-1A-interacting protein 2 (Homo sapiens) (Q8NFQ8 whole entry, looked up): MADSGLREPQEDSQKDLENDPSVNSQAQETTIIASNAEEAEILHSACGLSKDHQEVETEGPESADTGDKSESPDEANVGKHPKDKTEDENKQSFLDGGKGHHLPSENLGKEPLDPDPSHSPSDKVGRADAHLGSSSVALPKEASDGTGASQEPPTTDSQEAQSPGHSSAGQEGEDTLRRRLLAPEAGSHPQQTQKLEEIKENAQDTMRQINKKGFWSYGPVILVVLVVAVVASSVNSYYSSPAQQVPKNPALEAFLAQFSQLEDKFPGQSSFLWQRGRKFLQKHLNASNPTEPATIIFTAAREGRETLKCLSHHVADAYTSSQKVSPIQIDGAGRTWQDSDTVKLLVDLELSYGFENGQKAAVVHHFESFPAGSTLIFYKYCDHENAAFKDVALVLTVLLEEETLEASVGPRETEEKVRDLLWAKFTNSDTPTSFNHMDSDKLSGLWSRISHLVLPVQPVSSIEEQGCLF
Sequence of Epidermal growth factor receptor (Homo sapiens) (P00533 whole entry, looked up): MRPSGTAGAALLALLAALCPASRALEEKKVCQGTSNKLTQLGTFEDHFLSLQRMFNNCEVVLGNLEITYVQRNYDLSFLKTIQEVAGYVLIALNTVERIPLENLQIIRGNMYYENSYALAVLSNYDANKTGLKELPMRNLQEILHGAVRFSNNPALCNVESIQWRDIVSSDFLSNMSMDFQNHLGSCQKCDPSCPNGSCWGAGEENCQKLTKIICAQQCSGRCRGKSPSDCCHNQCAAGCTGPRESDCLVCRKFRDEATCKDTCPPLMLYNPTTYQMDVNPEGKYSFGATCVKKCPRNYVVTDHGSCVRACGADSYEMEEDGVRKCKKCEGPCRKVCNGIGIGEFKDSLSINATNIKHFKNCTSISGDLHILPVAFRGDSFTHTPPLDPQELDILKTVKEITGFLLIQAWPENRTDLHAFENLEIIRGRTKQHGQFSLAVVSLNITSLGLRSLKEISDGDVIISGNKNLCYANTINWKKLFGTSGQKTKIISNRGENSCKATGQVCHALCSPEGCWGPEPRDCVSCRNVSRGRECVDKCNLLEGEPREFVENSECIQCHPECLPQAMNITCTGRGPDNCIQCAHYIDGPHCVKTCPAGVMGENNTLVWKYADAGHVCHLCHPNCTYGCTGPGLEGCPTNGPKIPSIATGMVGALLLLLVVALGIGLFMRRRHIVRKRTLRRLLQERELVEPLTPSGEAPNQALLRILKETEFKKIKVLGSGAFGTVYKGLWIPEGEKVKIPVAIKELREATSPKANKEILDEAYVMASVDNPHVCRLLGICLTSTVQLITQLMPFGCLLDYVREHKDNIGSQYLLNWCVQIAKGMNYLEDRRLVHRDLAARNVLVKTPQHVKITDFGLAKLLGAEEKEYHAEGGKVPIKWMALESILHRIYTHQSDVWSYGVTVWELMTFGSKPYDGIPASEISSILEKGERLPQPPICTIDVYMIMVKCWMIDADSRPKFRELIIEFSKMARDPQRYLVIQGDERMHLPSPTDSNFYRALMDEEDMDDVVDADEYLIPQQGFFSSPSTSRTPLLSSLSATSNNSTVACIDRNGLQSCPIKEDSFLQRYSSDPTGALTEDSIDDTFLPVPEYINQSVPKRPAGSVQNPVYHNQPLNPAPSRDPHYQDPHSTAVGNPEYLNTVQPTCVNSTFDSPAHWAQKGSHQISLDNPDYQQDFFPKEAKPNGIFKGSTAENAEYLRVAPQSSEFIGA
Sequence of Neurogenic locus notch homolog protein 3 (Homo sapiens) (Q9UM47 whole entry, looked up): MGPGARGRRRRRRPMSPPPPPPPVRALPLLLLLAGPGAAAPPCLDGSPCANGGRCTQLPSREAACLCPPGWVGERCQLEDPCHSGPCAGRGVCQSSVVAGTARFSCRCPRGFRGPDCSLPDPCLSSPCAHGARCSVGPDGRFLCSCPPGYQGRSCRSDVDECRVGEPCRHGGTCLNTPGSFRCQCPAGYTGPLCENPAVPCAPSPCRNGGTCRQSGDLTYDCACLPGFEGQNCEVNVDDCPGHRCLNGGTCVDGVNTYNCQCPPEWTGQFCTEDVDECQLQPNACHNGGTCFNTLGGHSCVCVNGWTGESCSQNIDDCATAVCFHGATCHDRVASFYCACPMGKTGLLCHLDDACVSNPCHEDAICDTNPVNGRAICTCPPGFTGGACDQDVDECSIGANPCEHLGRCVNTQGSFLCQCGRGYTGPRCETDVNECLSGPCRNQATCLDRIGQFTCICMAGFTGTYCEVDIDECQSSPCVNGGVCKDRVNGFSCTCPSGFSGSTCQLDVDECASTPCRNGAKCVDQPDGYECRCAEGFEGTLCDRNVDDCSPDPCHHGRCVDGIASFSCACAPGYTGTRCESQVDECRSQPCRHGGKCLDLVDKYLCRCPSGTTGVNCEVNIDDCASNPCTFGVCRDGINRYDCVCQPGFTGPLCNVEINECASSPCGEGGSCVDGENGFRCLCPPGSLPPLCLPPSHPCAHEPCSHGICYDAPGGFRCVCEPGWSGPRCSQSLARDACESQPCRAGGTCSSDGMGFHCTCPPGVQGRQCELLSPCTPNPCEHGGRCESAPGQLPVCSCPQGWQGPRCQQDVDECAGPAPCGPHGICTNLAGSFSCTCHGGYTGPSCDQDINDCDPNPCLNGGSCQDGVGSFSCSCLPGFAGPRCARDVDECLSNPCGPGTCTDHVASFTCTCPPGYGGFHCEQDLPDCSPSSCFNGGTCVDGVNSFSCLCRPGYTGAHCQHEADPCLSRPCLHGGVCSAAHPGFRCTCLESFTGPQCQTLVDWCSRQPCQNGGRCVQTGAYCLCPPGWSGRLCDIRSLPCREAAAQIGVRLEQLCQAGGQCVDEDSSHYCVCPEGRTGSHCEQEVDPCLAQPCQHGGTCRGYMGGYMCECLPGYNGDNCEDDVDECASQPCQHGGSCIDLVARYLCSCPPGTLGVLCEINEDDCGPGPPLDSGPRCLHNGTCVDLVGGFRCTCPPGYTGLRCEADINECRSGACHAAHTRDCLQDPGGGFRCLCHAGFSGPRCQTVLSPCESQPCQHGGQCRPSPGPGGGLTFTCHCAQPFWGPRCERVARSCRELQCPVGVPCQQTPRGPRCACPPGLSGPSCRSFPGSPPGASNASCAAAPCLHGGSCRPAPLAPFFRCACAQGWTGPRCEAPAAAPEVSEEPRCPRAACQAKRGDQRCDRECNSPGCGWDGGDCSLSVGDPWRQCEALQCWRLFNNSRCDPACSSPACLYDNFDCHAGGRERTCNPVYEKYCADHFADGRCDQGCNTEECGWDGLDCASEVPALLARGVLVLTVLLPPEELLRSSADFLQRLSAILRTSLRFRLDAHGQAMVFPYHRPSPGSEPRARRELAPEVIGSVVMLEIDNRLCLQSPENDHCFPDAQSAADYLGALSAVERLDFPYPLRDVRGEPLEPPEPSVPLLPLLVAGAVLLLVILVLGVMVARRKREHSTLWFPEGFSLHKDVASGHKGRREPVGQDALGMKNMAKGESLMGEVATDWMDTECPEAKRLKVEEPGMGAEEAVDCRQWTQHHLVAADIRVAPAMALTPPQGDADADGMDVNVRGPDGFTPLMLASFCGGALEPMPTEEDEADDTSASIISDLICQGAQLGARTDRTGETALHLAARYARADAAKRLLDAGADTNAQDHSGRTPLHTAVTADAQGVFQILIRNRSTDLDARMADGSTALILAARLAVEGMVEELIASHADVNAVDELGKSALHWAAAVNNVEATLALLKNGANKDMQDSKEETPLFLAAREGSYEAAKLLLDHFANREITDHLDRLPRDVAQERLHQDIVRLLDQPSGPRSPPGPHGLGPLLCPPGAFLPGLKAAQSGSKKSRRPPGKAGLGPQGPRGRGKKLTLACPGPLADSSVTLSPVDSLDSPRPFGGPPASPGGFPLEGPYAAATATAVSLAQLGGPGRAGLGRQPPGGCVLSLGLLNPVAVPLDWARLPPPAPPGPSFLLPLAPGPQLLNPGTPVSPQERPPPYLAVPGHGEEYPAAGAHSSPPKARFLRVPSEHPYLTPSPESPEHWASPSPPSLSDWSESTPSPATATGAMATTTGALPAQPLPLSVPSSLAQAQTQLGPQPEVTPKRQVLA
Sequence of Fibroblast growth factor 10 (Homo sapiens) (O15520 whole entry, looked up): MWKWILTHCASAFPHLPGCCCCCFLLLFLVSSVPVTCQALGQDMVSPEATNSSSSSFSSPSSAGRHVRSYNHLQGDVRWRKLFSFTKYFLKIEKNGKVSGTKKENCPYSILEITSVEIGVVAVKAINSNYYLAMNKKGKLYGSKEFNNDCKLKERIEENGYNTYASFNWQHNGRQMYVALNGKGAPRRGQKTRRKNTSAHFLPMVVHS
Sequence of Dickkopf-related protein 1 (Homo sapiens) (O94907 whole entry, looked up): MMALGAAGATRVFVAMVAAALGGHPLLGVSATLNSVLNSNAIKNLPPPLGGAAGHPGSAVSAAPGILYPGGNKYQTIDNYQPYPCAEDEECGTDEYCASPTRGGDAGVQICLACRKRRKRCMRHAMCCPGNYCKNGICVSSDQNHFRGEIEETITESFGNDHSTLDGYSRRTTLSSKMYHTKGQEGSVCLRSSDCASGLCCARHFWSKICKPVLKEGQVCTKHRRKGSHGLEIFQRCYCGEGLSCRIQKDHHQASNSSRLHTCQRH

For the compound `CCN1C(=O)[C@H]2[C@H]3[C@H](O)[C@H](O)CC(=NO[C@@H](C)c4cn([C@H](CO)Cc5ccccc5)nn4)[C@@H]3CC[C@H]2C1=O`, the composite z-score is 1.14 in assay [1]; 1.28 in assay [5]; -0.264 in [7]; 0.387 in assay [8]; 0.988 in [9]; 0.0346 in assay [10]. The composite z-score in assay [11] was 0.774; in [12], 0.262; in [13], -0.426; in assay [15], 0.792; in assay [16], 0.92; in [17], 0.182. Also, the composite z-score was 1.14 in assay [18], 0.692 in [19] and -1.1 in assay [20]. The z-score in assay [2] was 0.149 (inactive); in assay [3], 0.718 (inactive); in [4], 0.726 (inactive); in [6], 0.194 (inactive); in assay [14], 0.358 (inactive).

Take `CCCCc1nc2c(c3c1C[C@H](C)OC3)CN(CCOc1ccccc1)CC2`: the composite z-score is 1.44 in assay [1]; 1.62 in assay [5]; -0.005 in [7]; 0.339 in assay [8]; 0.732 in [9]; 0.219 in assay [10]. In addition, the composite z-score is 0.489 in [11]; 0.107 in assay [12]; -0.277 in assay [13]; 0.632 in assay [15]; 0.427 in [16]; 0.681 in [17]. In addition, the composite z-score turned out to be 1.27 in assay [18], 0.302 in [19] and 0.765 in assay [20]. The z-score was -2.26 (inactive) in assay [2]; -4.02 (inactive) in assay [3]; 0.574 (inactive) in assay [4]; 0.976 (inactive) in assay [6]; -1.21 (inactive) in assay [14].

As to `CCOC(=O)NN=C1C[C@@H](O)[C@@H](O)[C@@H]2[C@@H]3C(=O)N(c4cccc(Oc5ccccc5)c4)C(=O)[C@@H]3CC[C@@H]12`, the composite z-score in [1] is -0.037; in [5], 1.26; in assay [7], -0.335; in assay [8], 0.918; in [9], -0.362; in assay [10], -0.163. Also, the composite z-score was 0.933 in [11]; -0.27 in assay [12]; -0.187 in [13]; 1.13 in [15]; -0.652 in assay [16]; 0.164 in assay [17]. Besides, the composite z-score in assay [18] was -0.329; in [19], -0.313; in assay [20], -0.237. Moreover, the z-score in [2] was -0.73 (inactive); in [3], 0.385 (inactive); in assay [4], -0.869 (inactive); in assay [6] it was 0.205 (inactive); in assay [14] it was 0.0999 (inactive).

With `COC(=O)CC=C[C@@H](C)[C@@H](C=NO[C@H](C)c1cn([C@@H]2COC[C@H]2O)nn1)NS(=O)(=O)c1ccc(C)cc1`, the composite z-score in assay [1] is 0.274; in assay [5], -0.0305; in [7], 0.0428; in assay [8], 0.492; in assay [9], 0.223; in assay [10] it was 0.0049. Further, the composite z-score in [11] is 0.163; in assay [12], -0.268; in [13], -0.57; in assay [15], 0.43; in assay [16] it was 0.427; in assay [17], 0.59. Moreover, the composite z-score in [18] was 0.746; in assay [19], 1.07; in [20], 0.216. Besides, the z-score in assay [2] was 0.412 (inactive); in assay [3], 0.144 (inactive); in assay [4] it was -0.173 (inactive); in assay [6], 0.554 (inactive); in assay [14], -0.0248 (inactive).

`COC(=O)CC=C[C@@H](C)[C@@H](C=NO[C@H](C)c1cn([C@H](CO)Cc2ccccc2)nn1)OC`: the composite z-score in assay [1] was 1.14; in [5], 0.169; in assay [7], -0.12; in assay [8], 1.37; in [9], 0.614; in assay [10] it was 0.0556. Besides, the composite z-score in assay [11] is 0.611; in assay [12], -0.233; in assay [13], -0.736; in assay [15] it was 0.877; in assay [16], 0.483; in assay [17], 0.952. The composite z-score in assay [18] was 0.515; in [19] it was 1.06; in [20] it was -0.34. For the same compound, the z-score in assay [2] was -0.14 (inactive); in [3] it was -0.617 (inactive); in [4], -0.0624 (inactive); in [6], 0.0673 (inactive); in assay [14] it was 0.934 (inactive).
